A word on the inhibition: it is the drop in the measured response relative to a control, in per cent.

From PubChem BioAssay come the findings set out here.

Activity calls are given as the source filed them.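 The calls were made as follows, unless noted: active = fluorescence slope higher than the sample average by over 3 SD (cut at about -0.22 in these data, passing the limit was not always enough); inactive = the rest.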

Experiment [1] in a line: inhibitors of TNFa-induced NFkB p65 translocation, primary screen, imaging, HUVEC, MLSMR starter and 10KST1 sets (AID 438;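 active = inhibition above 20% together with a positive visual image hit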;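 also: compound added about 3h40 before a 20 min TNFalpha stimulation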;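 as to inhibition: signal is the nuclear over cytoplasmic p65 intensity ratio per well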). The note with it: HUVEC TNFa-induced p65 nuclear translocation; cell count: measured here: nuclei count (cytotoxicity indicator), at 2.08 µM; inhibition: at 2 µM, stronger effect = higher value, 0% TNFa-plus-vehicle, 100% no-TNFa wells.
A short description of experiment [2]: reduction of polyQ htt aggregates in cells – imaging, exon1htt(103Q)mCFP cells, high-content imaging, primary screen (AID 483;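 active = visual image review flags a hit and inhibition of aggregation exceeds 20%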;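 also: compound exposure lasted 3 days before fixation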;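 as to nuclei count: percent of the per-plate median nuclei count of sample wells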). The note with it: exon1htt(103Q)mCFP cell line, aggregate imaging, at 2 µM; inhibition of aggregation: stronger effect = higher value; nuclei count: measured here: cell count, toxicity.
Experiment [3] in a line: endothelial E-selectin expression blockers – imaging, HUVEC, immunofluorescence, MLSMR starter and 10KST1 sets, primary screen (AID 487;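 active = visually confirmed hit in the image check and inhibition above 20%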;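 as to inhibition: signal is fraction of cell area covered by stained E-selectin grains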;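 as to nuclei count: 100% = median nuclei count of all wells on the same plate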). The note with it: HUVEC TNFalpha-induced E-selectin immunofluorescence imaging, at 2 µM; inhibition: stronger effect = higher value; nuclei count: measured here: cell number, toxicity.
The target of experiment [4] is Voltage-gated potassium channel subunit beta-2 (Rattus norvegicus) (UniProt P62483). The experiment in a line: inhibitors of rat Kvbeta2 reductase activity – biochemical, NADPH fluorescence, primary screen (AID 622).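 Also: slope of raw intensity against log time taken from 70 to 1610 s.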 The note with it: recombinant KvBeta, 4-cyanobenzaldehyde reduction, at 10 µM, stronger effect = higher value.
Chain of Voltage-gated potassium channel subunit beta-2 (Rattus norvegicus) (P62483 whole entry, looked up): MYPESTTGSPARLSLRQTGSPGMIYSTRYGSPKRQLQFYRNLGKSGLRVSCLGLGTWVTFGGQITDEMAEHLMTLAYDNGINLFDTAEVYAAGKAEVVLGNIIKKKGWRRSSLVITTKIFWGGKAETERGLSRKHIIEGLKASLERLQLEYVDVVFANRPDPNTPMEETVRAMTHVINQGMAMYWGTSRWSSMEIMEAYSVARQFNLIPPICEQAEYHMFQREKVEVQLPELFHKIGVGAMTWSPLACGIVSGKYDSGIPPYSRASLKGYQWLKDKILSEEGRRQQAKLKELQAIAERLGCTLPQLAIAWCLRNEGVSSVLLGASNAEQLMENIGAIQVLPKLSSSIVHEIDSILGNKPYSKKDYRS
Experiment [5] shares this target. The experiment is described as follows: enhancers of rat Kvbeta2 NADPH turnover – biochemical, NADPH fluorescence, primary screen (AID 623;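 active = NADPH fluorescence slope more negative than the mean of all samples by about 3 SD, 99.7% confidence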;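 also: fluorescence intensity change per second fitted from 20 to 320 s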). The note with it: Recombinant KvBeta, NADPH fluorescence decrease slope, 10 min; at 10 µM; stronger effect = lower value.
The target in experiment [6] is Alpha-2C adrenergic receptor (Homo sapiens) (UniProt P18825). The experiment is described as follows: compounds altering alpha2C-coupled GIRK flux – cell-based, HEK293 alpha2C/GIRK1/2, thallium flux, primary screen (AID 624;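 active = fluorescence slope after compound addition differing from the mean of all screened samples at 99.7% confidence, in either direction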;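 also: slope of fluorescence ratio to pre-addition baseline per second over 15 to 24 s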). The note with it: thallium flux BTC fluorescence, at 10 µM, actives lie on both sides.
Chain of Alpha-2C adrenergic receptor (Homo sapiens) (P18825 whole entry, looked up): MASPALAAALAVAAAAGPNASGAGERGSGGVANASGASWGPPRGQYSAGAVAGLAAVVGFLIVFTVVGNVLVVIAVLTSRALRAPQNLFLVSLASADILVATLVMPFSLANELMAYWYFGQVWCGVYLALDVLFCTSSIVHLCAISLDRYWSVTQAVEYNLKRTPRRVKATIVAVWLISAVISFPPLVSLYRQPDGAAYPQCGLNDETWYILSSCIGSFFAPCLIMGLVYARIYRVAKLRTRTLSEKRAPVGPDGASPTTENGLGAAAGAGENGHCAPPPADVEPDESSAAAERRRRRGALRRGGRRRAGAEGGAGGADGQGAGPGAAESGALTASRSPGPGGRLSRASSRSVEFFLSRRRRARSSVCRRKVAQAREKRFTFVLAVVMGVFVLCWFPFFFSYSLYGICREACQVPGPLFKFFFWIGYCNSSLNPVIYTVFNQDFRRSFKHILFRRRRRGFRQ
A short description of experiment [7]: blockers of RIG-like receptor reporter activation – cell-based, Sendai virus stimulus, luciferase, 10K MLSCN set, TLR/RLR signaling modifier project, primary screen (AID 602276;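 active = inhibition at or above 50% at 10 µM; inactive = inhibition below 50%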;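 also: firefly luciferase from ISG56 promoter only with Renilla not read in this screen; 0% = Sendai virus plus DMSO and 100% = medium plus DMSO without virus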). The note with it: HEK293 RL24 IRF3 luciferase reporter, at 10 µM, stronger effect = higher value. (Reporter assays use an easily measured gene product as a stand-in for the process of interest.)

A short description of experiment [8]: TLR3 IRF3 reporter activation blockers – cell-based, poly I:C stimulus, luciferase, 10K MLSCN set, primary screen (AID 602277;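 active = inhibition of the reporter signal at or above 50%; inactive = inhibition below 50%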). The note with it: HEK293-TLR3 RL24 IRF3 luciferase reporter, at 10 µM, stronger effect = higher value.

For the compound `CCOC(=O)c1[nH]c(C)c(C(=O)NCC2CCCO2)c1C` (centres undefined), the cell count in experiment [1] turned out to be 390. Besides, the inhibition in experiment [1] was 2.8% (inactive); in experiment [3], -13.6% (inactive); in experiment [7], 8.72% (inactive); in experiment [8], 14.8% (inactive). The inhibition of aggregation in experiment [2] was 5.8% (inactive). In addition, the nuclei count stood at 103% in experiment [2] and 86.3% in experiment [3]. The fluorescence slope in experiment [4] was -0.608 (inactive). Further, in experiment [5], the NADPH fluorescence slope was -7.6e-06 (inactive). In addition, the slope in experiment [6] was 0.00577 (inactive).
With `CCCN1C2CCCC1CC(NC(=O)Nc1cccc(C(C)=O)c1)C2` (centres undefined), the cell count in experiment [1] is 418. The inhibition in experiment [1] was -10.3% (inactive); in experiment [3] it was -138% (inactive); in experiment [7], 23.1% (inactive); in experiment [8], 37.8% (inactive). In experiment [2], the inhibition of aggregation is -17% (inactive). Further, the nuclei count in experiment [2] amounted to 97%; in experiment [3], 180%. In addition, the fluorescence slope in experiment [4] was -0.637 (inactive). The NADPH fluorescence slope in experiment [5] is 1.7e-05 (inactive). Further, the slope in experiment [6] was 0.00567 (inactive).
Consider `Fc1ccc(Cn2nnc(-c3ccc(CN4CCOCC4)cc3)n2)cc1`, for which, in experiment [1], the cell count was 299. The inhibition was 4.3% (inactive) in experiment [1], 9.3% (inactive) in experiment [3], -2.6% (inactive) in experiment [7] and -37.2% (inactive) in experiment [8]. In addition, in experiment [2], the inhibition of aggregation is 11.5% (inactive). In addition, the figures for the nuclei count in experiment [2] and in experiment [3] were 102% and 117%, respectively. The fluorescence slope in experiment [4] was -0.44 (inactive). Moreover, the NADPH fluorescence slope in experiment [5] is -1.1e-05 (inactive). The slope in experiment [6] is 0.00406 (inactive).
As to `COc1cc2c(cc1OC)C(c1cccnc1)CC(=O)N2` (centres undefined), in experiment [1], the cell count came to 481. The inhibition is -7.4% (inactive) in experiment [1], -30.8% (inactive) in experiment [3], 9.14% (inactive) in experiment [7] and 14.4% (inactive) in experiment [8]. In addition, the inhibition of aggregation in experiment [2] was -12.3% (inactive). For the same compound, the nuclei count in experiment [2] came out at 71.7%; in experiment [3] it was 117%. Also, the fluorescence slope in experiment [4] was -0.513 (inactive). In addition, the NADPH fluorescence slope in experiment [5] is -2.9e-05 (inactive). Further, in experiment [6], the slope is 0.00629 (inactive).
For the compound `O=C(NCCCCNC(=O)c1c(F)c(F)c(F)c(F)c1F)c1c(F)c(F)c(F)c(F)c1F`, in experiment [1], the cell count stood at 778. Further, the inhibition in experiment [1] is 1% (inactive); in experiment [3], -48.4% (inactive); in experiment [7] it was 12.8% (inactive); in experiment [8] it was 20% (inactive). For the same compound, the inhibition of aggregation in experiment [2] was 10.7% (inactive). In addition, the nuclei count in experiment [2] was determined as 104%; in experiment [3] it was 110%. Moreover, the fluorescence slope in experiment [4] was -0.308 (inactive). Moreover, the NADPH fluorescence slope in experiment [5] is 3.6e-05 (inactive). Besides, in experiment [6], the slope was 0.00647 (inactive).
For `COc1ccc(-n2c(SCC#N)nc3ccccc3c2=O)cc1`, the cell count in experiment [1] came to 314. In addition, the inhibition was -4.7% (inactive) in experiment [1], -11% (inactive) in experiment [3], -8.69% (inactive) in experiment [7] and -76.1% (inactive) in experiment [8]. Besides, the inhibition of aggregation in experiment [2] is -15.4% (inactive). The results for the nuclei count in experiment [2] and in experiment [3] were 105% and 118%, respectively. Further, the fluorescence slope in experiment [4] is -0.491 (inactive). Also, the NADPH fluorescence slope in experiment [5] is 7e-05 (inactive). The slope in experiment [6] was 0.00655 (inactive).
Consider `O=C(Nn1cnnc1)C1Cc2ccccc2CN1S(=O)(=O)c1ccc(F)cc1` (centres undefined), for which, in experiment [1], the cell count is 326. In addition, the inhibition in experiment [1] is -6.7% (inactive); in experiment [3], 0.9% (inactive); in experiment [7], 14.1% (inactive); in experiment [8], 24.9% (inactive). In experiment [2], the inhibition of aggregation was 7.4% (inactive). Besides, the results for the nuclei count in experiment [2] and in experiment [3] were 95.2% and 95.6%, respectively. Besides, the fluorescence slope in experiment [4] is -0.481 (inactive). In addition, the NADPH fluorescence slope in experiment [5] is -2.7e-05 (inactive). Moreover, the slope in experiment [6] is 0.00658 (inactive).
Take `O=C(O)CN1C(=O)C2(OCCCO2)c2ccccc21`: the cell count in experiment [1] was 542. Besides, the inhibition in experiment [1] is -5.7% (inactive); in experiment [3] it was -0.7% (inactive); in experiment [7] it was 17% (inactive); in experiment [8], 18.6% (inactive). Besides, in experiment [2], the inhibition of aggregation is -4.1% (inactive). Moreover, the results for the nuclei count in experiment [2] and in experiment [3] were 96.1% and 124%, respectively. The fluorescence slope in experiment [4] was -0.538 (inactive). In addition, the NADPH fluorescence slope in experiment [5] is 6.1e-05 (inactive). In addition, the slope in experiment [6] is 0.0059 (inactive).
Turning to `Cn1cccc1Cc1nnc(SCC(=O)NCc2ccc(F)cc2)n1-c1ccc(F)cc1`, in experiment [1], the cell count was determined as 767. The inhibition in experiment [1] is -7.4% (inactive); in experiment [3], -56.2% (inactive); in experiment [7] it was -4.39% (inactive); in experiment [8], 9.66% (inactive). Also, the inhibition of aggregation in experiment [2] is 20% (inactive). Also, the figures for the nuclei count in experiment [2] and in experiment [3] were 139% and 116%, respectively. In addition, the fluorescence slope in experiment [4] was -0.579 (inactive). In experiment [5], the NADPH fluorescence slope was 8.6e-06 (inactive). The slope in experiment [6] is 0.00663 (inactive).
Turning to `O=S(=O)(Nc1cccnc1)c1cc(Cl)ccc1Cl`, the cell count in experiment [1] worked out at 395. In addition, the inhibition is 2.5% (inactive) in experiment [1], 26.2% (inactive) in experiment [3], 23.6% (inactive) in experiment [7] and 7.22% (inactive) in experiment [8]. For the same compound, the inhibition of aggregation in experiment [2] was 6.1% (inactive). Further, the values for the nuclei count in experiment [2] and in experiment [3] were 99.9% and 115%, respectively. The fluorescence slope in experiment [4] is -0.286 (inactive). For the same compound, the NADPH fluorescence slope in experiment [5] is 2e-06 (inactive). In addition, in experiment [6], the slope is 0.00524 (inactive).
With `CCCc1nc(NCc2ccncc2)c2nnn(Cc3ccccc3F)c2n1`, the cell count in experiment [1] stood at 711. Also, the inhibition in experiment [1] is -6.1% (inactive); in experiment [3], -57% (inactive); in experiment [7] it was 9.12% (inactive); in experiment [8], 19.1% (inactive). For the same compound, the inhibition of aggregation in experiment [2] was -40.7% (inactive). Moreover, the nuclei count in experiment [2] was 116%; in experiment [3], 120%. For the same compound, the fluorescence slope in experiment [4] was -0.507 (inactive). For the same compound, in experiment [5], the NADPH fluorescence slope was -0.000136 (inactive). The slope in experiment [6] is 0.00544 (inactive).
As to `CCC(CC)C(=O)NCCc1cc2ccc(C)cc2[nH]c1=O`, the cell count in experiment [1] amounted to 643. Moreover, the inhibition in experiment [1] was 0.5% (inactive); in experiment [3] it was -15.4% (inactive); in experiment [7] it was 14.3% (inactive); in experiment [8], 26.1% (inactive). In experiment [2], the inhibition of aggregation is 3% (inactive). Further, the nuclei count is 117% in experiment [2] and 111% in experiment [3]. Moreover, the fluorescence slope in experiment [4] is -0.556 (inactive). For the same compound, the NADPH fluorescence slope in experiment [5] is -3.5e-05 (inactive). Besides, the slope in experiment [6] was 0.00557 (inactive).
Consider `O=C1CC(c2cccc(Cl)c2)Cc2nc(N3CCN(c4ccccc4)CC3)ncc21` (centres undefined), for which, in experiment [1], the cell count was 715. For the same compound, the inhibition was -1.6% (inactive) in experiment [1], -57.1% (inactive) in experiment [3], -7.91% (inactive) in experiment [7] and -2.99% (inactive) in experiment [8]. The inhibition of aggregation in experiment [2] was -8.3% (inactive). Further, the nuclei count in experiment [2] turned out to be 111%; in experiment [3], 140%. Further, the fluorescence slope in experiment [4] is -0.442 (inactive). Besides, the NADPH fluorescence slope in experiment [5] is 2.5e-05 (inactive). Further, the slope in experiment [6] was 0.00428 (inactive).
`O=C(C1CC1)N1CCC(c2nc(-c3ccc(S(=O)(=O)NCC4CCCO4)cc3)no2)CC1` (centres undefined): the cell count in experiment [1] was determined as 334. Moreover, the inhibition in experiment [1] was -3% (inactive); in experiment [3], -43.6% (inactive); in experiment [7], -27.5% (inactive); in experiment [8] it was -49.4% (inactive). Moreover, the inhibition of aggregation in experiment [2] is -20.7% (inactive). For the same compound, the nuclei count is 143% in experiment [2] and 91.9% in experiment [3]. In addition, the fluorescence slope in experiment [4] was -0.491 (inactive). Moreover, the NADPH fluorescence slope in experiment [5] is 3.5e-06 (inactive). In experiment [6], the slope was 0.00666 (inactive).
